Some test systems named below: DU-145 prostate; K-562 leukemia; MALME-3M melanoma; MDA-MB-231 breast; RXF 393 renal; SF-268 CNS; SF-295 CNS; SF-539 CNS; UACC-257 melanoma; M14 melanoma.
Experiment in all cases: NCI-60 one-dose screen, 48 h (100 = growth as untreated, 0 = no growth, -100 = all killed)
Common to all, as to conditions: 10 µM unless noted

The panel holds about 83,000 compounds, 20% with a hit somewhere; the sample as a whole holds those more often.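 Assay: single dose, 48 h. Readout: percent growth (0 = no net growth; negative = cell death). Active: <10.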 Values without a mark were called inactive. Active and inactive are the calls of the source.

As for `COc1ccc2[nH]c(=O)c(/C=C/C(=O)c3ccccc3OC)cc2c1`, the growth in the assay on DU-145 prostate is 10.8%; in the assay on K-562 leukemia, 4.24% (active); with MALME-3M melanoma, 38.6%; with MDA-MB-231 breast, 0.317% (active); in the assay with RXF 393 renal, -7.9% (active); in the assay with SF-268 CNS, 9.36% (active). The growth was 8.29% (active) in the assay on SF-295 CNS, -10% (active) with SF-539 CNS, 37.6% in the assay with UACC-257 melanoma and 13.8% with M14 melanoma.
As to `C#C[C@@]1(O)[C@@H](CO)O[C@@H](n2cc(I)c3c(N)ncnc32)[C@@H]1O`, the growth in the assay with DU-145 prostate was 7.45% (active); in the assay on K-562 leukemia, 6.9% (active); with MALME-3M melanoma, -5.65% (active); in the assay with MDA-MB-231 breast, 2.55% (active); in the assay on RXF 393 renal, -27.7% (active); with SF-268 CNS, 28.5%. The growth in the assay with SF-295 CNS is 10.5%; in the assay on SF-539 CNS, -40.5% (active); with UACC-257 melanoma, 44.7%; in the assay on M14 melanoma, 22.4%.
Consider `Cc1ccc(CS/C(=C\c2ccc([N+](=O)[O-])cc2)C(=O)c2ccc(F)cc2)cc1`, for which the growth with DU-145 prostate was 91.2%; with K-562 leukemia, -0.821% (active); in the assay on MALME-3M melanoma, 83.7%; in the assay with MDA-MB-231 breast, 60.5%; in the assay with RXF 393 renal, 100%; in the assay on SF-268 CNS, 74.6%. The growth was 79.2% in the assay with SF-295 CNS, 98.1% with SF-539 CNS, 93.3% in the assay on UACC-257 melanoma and 40.8% in the assay on M14 melanoma.
As to `Sc1cccc2cccnc12`, the growth with DU-145 prostate was 27.1%; in the assay with K-562 leukemia, 9% (active); in the assay on MALME-3M melanoma it was 10.9%; in the assay with MDA-MB-231 breast, 33.8%; with RXF 393 renal it was 13.4%; in the assay on SF-268 CNS, 34.1%. For the same molecule, the growth was 47.1% in the assay on SF-295 CNS, 53.8% in the assay on SF-539 CNS, 24.3% in the assay on UACC-257 melanoma and -3.55% (active) with M14 melanoma.
Turning to `C=CCn1c(CN2CCN(c3cc4c(cc3F)c(=O)c(C(=O)O)cn4C3CC3)CC2)n[nH]c1=S`, the growth was 103% in the assay on DU-145 prostate; 89.6% with K-562 leukemia; 85.4% in the assay with MALME-3M melanoma; 116% in the assay on MDA-MB-231 breast; 115% with RXF 393 renal; 97.5% in the assay on SF-268 CNS. The growth in the assay with SF-295 CNS is 101%; in the assay with SF-539 CNS, 98.8%; in the assay on UACC-257 melanoma, 105%; in the assay on M14 melanoma it was 107%.
Regarding `Cc1cc(Nc2nc(SCc3ccc(C(=O)Nc4ccc(F)cc4N)cc3)nn3cccc23)n[nH]1`, the growth in the assay with DU-145 prostate was 20.1%; with K-562 leukemia it was 7.36% (active); in the assay on MALME-3M melanoma, 53.7%; with MDA-MB-231 breast, 22.8%; in the assay with RXF 393 renal it was 23.5%; with SF-268 CNS, 28.2%. For the same molecule, the growth was 18% with SF-295 CNS, 8.82% (active) in the assay with SF-539 CNS, 67.6% in the assay with UACC-257 melanoma and 38.9% with M14 melanoma.
With `CCCCc1nc(Cl)c(C2CC(c3ccc(Cl)cc3)=NN2c2cc(Cl)cc(Cl)c2)[nH]1` (stereo not given), the growth with DU-145 prostate is 40.8%; in the assay on K-562 leukemia it was 76.5%; in the assay with MALME-3M melanoma it was 88.4%; with MDA-MB-231 breast, 80.3%; in the assay with RXF 393 renal, 43.3%; with SF-268 CNS it was 41.2%. For the same molecule, the growth in the assay on SF-295 CNS is 74.3%; in the assay on SF-539 CNS it was 79.8%; in the assay with UACC-257 melanoma, 94.8%; in the assay on M14 melanoma, 93.6%.
`O=Cc1[nH]c(Sc2ccccc2)c2ccccc12`: the growth in the assay with DU-145 prostate is 83%; in the assay on K-562 leukemia, 35.5%; in the assay on MALME-3M melanoma, 58.2%; in the assay on MDA-MB-231 breast, 85.1%; in the assay on RXF 393 renal it was 75.1%; in the assay with SF-268 CNS, 75%. Moreover, the growth was 114% with SF-295 CNS, 78.8% in the assay on SF-539 CNS, 77.7% with UACC-257 melanoma and 81.3% in the assay with M14 melanoma.
`COC(=O)/C=C1\SC(=Nc2cccc(OC)c2)N(CCc2c[nH]c3ccccc23)C1=O`: the growth was 69.3% in the assay with DU-145 prostate; 40.8% in the assay with K-562 leukemia; 80.5% in the assay on MALME-3M melanoma; 66.1% in the assay on MDA-MB-231 breast; 49.2% in the assay with RXF 393 renal; 82.8% in the assay on SF-268 CNS. For the same molecule, the growth with SF-295 CNS was 61.9%; in the assay with SF-539 CNS it was 83.4%; with UACC-257 melanoma it was 61.7%; in the assay on M14 melanoma it was 64.9%.
As to `O=C1CS/C(=N/c2nnc(-c3ccc(O)cc3)s2)N1`, the growth was 110% with DU-145 prostate; 95.6% in the assay on K-562 leukemia; 101% with MALME-3M melanoma; 109% in the assay with MDA-MB-231 breast; 125% in the assay on RXF 393 renal; 108% in the assay with SF-268 CNS. The growth with SF-295 CNS was 93.9%; in the assay with SF-539 CNS, 102%; in the assay on UACC-257 melanoma, 100%; in the assay with M14 melanoma, 103%.
Regarding `CC(=O)c1c(OCC#N)ccc2c(C)cc(=O)oc12`, the growth in the assay with DU-145 prostate was 114%; with K-562 leukemia it was 69%; in the assay on MALME-3M melanoma, 116%; with MDA-MB-231 breast, 104%; in the assay with RXF 393 renal, 106%; with SF-268 CNS it was 110%. Moreover, the growth in the assay on SF-295 CNS was 125%; in the assay on SF-539 CNS it was 105%; in the assay with UACC-257 melanoma, 133%; in the assay on M14 melanoma it was 102%.
Turning to `Cc1cccc(C)c1NCc1nnc(-c2ccco2)o1`, the growth was 99.9% with DU-145 prostate; 100% with K-562 leukemia; 85.2% in the assay on MALME-3M melanoma; 79.7% in the assay with MDA-MB-231 breast; 102% with RXF 393 renal; 93.5% in the assay on SF-268 CNS. The growth is 92.4% with SF-295 CNS, 97.7% in the assay on SF-539 CNS, 98.7% in the assay with UACC-257 melanoma and 99% in the assay with M14 melanoma.
Consider `CC1=C(CCCOC(=O)NCCCl)C2=C(C)C3(CC3)[C@@](C)(O)C(=O)C2=C1`, for which the growth in the assay on DU-145 prostate is 12.4%; in the assay with K-562 leukemia it was 85.9%; with MALME-3M melanoma, 34.6%; in the assay on MDA-MB-231 breast it was 44.8%; with RXF 393 renal it was -69.2% (active); in the assay with SF-268 CNS, 14.1%. Also, the growth in the assay with SF-295 CNS was 1.44% (active); in the assay with SF-539 CNS, 42.6%; with UACC-257 melanoma it was 48.5%; in the assay on M14 melanoma, 17.9%.
For `O=C1CC23OC(C(O)c4ccccc4N12)C1C(c2ccccc2)=NOC13` (stereo not given), the growth in the assay with DU-145 prostate is 81.9%; in the assay with K-562 leukemia, 16.1%; with MALME-3M melanoma, 49.8%; in the assay with MDA-MB-231 breast it was 52.9%; with RXF 393 renal, 71.5%; in the assay on SF-268 CNS, 64.1%. For the same molecule, the growth is 42.3% in the assay on SF-295 CNS, 50% in the assay on SF-539 CNS, 89.2% with UACC-257 melanoma and 16.1% with M14 melanoma.

These data come from PubChem BioAssay (NCI).
